Reference: PubChem BioAssay (NCATS)
Records with an inconclusive call do not appear. Unmarked numbers belong to inactive results. Calls come from the whole dose curve; as a rule, active = well fitted inhibition curve with a large enough effect; inconclusive = small, poorly fitted or top-dose-only effect; inactive = flat fitted curve, though single readings scatter.

What follows are molecules tested against Calcium and integrin-binding protein 1 (Homo sapiens) (UniProt Q99828) (assay: Primary qHTS for Identification of Calcium Integrin Binding Protein 1 (CIB1) Competitor (AID 1508620;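 note: GST tagged CIB1 binding a fluorescein labelled alphaIIb integrin peptide tracer; top concentration of the series differs between compounds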)). Settings: CIB1-GST / FITC-alphaIIb peptide fluorescence polarization; series mostly up to 114 µM; activity change, negative = inhibition: at the top concentration.
Sequence of Calcium and integrin-binding protein 1 (Homo sapiens) (Q99828 whole entry, looked up): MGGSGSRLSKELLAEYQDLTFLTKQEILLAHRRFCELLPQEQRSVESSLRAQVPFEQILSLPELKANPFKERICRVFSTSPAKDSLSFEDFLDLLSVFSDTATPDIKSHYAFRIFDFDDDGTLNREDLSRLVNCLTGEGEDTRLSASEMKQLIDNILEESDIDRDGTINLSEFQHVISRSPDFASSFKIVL
How it was run: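 CIB1-GST (1 uM final) and compound incubated 15 min at room temperature before adding FITC-alphaIIb peptide tracer (100 nM final). Competition for binding read by fluorescence polarization (ex 480, em 540) after another 15 min at room temperature.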
% is set by controls: 0 for no effect and ±100 for the full control effect.

Structure (SMILES) | activity change, negative = inhibition [%]
Cc1cc2c(s1)c1cnn(Cc3ccc(C(C)(C)C)cc3)c(=O)c1n2C | 3.43
Cc1cc(C)n2ncc(C(=O)Nc3ccc(C)c(C)c3)c2n1 | 5.65
Cc1ccc(OCCn2c(CCNC(=O)CCc3ccccc3Br)nc3ccccc32)cc1 | 17.1
N=c1c2c(ncn1CCN1CCOCC1)Oc1ccc3ccccc3c1C2c1ccccc1 (stereo not drawn) | 0.14
CC(C)(C)OC(=O)NCCOCCOCCOCCn1ncc2c1CCCC2NC(=O)c1ccccn1 (stereo not drawn) | -2.14
Cc1cc2c(s1)c1c(C)nn(Cc3ccc(F)cc3)c(=O)c1n2C | 3.78
O=C(Nc1ccc(-c2nc3ccccc3[nH]2)cc1)Nc1ccc2c(c1)OCCO2 | -4.26
CCC(=O)NC(C)c1cc(Cl)c2ccccc2c1O (stereo not drawn) | -1.79
Cc1cc(C)nc(NC(=S)N2CCN(c3ccc(C(F)(F)F)cc3[N+](=O)[O-])CC2)c1 | -13
COc1ccc(C2Nc3ccccc3C(=O)N2Cc2ccccc2OC)cc1COc1ccc(NC(C)=O)cc1 (stereo not drawn) | 2.01
COc1ccc(-c2nnc3n2N=C(c2ccc(OC)c(OC)c2)CS3)c(OC)c1 | 2.85
COc1ccc(C2Nc3ccccc3C(=O)N2Cc2ccccc2)cc1COc1ccccc1OC (stereo not drawn) | 3.91
CC(=O)Nc1sc2c(c1-c1cccc3ccccc13)CCNC2 | 0.479
N#Cc1ccc(-c2ccc(CNc3ccc(N4CCC(C#N)CC4)cc3)o2)cc1 | -11.1
CC(=O)c1ccc(N2CCN(C(=O)c3ccc4c(c3)CCC(=O)N4)CC2)cc1 | -3.27
COC(=O)c1ccc(Nc2nc(-c3ccncc3)nc3ccccc23)cc1OC | 1.55
CCOC(=O)C1CCN(c2ccc(NCc3ccc(-c4ccc(C#N)cc4)o3)cc2)CC1 | -6.55
O=C(OCC#CCSc1nnc(-c2cccc3ccccc23)o1)C1CCCC1 | -0.608
Cc1cc2c(s1)c1cnn(Cc3c(F)ccc(Cl)c3F)c(=O)c1n2C | -0.826
Cc1cc2c(s1)c1cnn(Cc3c(F)ccc(C)c3Cl)c(=O)c1n2C | 18.6
Cc1cc(N(C)S(=O)(=O)c2ccc(NC(=O)Cc3ccc(Cl)c(Cl)c3)cc2)no1 | -4.12
c1c[nH]c(CNc2ncnc3ccc(-c4ccoc4)cc23)n1 | -3.22
N#Cc1nc(Nc2cccc(-c3ccccc3)c2)nc(NC2CCCC2)n1 | 4.96
